Tau fluor cs – counter-screen for tau fibril formation inhibitors; AID 1463; 280,000 tested, 0.93% active; tau K18 P301L Alexa594 fluorescence, heparin fibrillization; Potency, µM (top dose mostly 57.7 µM), inactives show at the highest dose activity change, negative = decrease; further: potency means the concentration at half of the fitted maximal effect; nearly all actives have a fitted effect of over 55% in size
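Human tau K18 P301L (15 uM unlabeled, 0.24 uM Alexa 594-labeled) in 100 mM sodium acetate pH 7 with 20 uM heparin, 6 hr at 37 C. ThT 30 uM added, 1 hr ambient; Alexa 594 FP and total fluorescence read at 555/632 nm.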
Tau fibril ThT – tau fibrillization inhibition (ThT binding); AID 1460; 270,000 tested, 2.1% active; P10636; Potency, µM (series often up to 57.4 µM), inactives show top-dose activity, negative = inhibition, actives largely listed as inhibitors; recombinant tau K18 P301L, heparin-induced fibrillization, ThT fluorescence; further: potency means the concentration at half of the fitted maximal effect; nearly all actives have a fitted effect of over 55% in size
Target sequence (P10636 561-689 P618L limits assumed): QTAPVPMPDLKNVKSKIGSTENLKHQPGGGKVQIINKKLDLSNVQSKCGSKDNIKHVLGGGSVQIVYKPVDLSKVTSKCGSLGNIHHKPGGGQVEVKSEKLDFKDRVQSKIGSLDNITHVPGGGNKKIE
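ThT emission at 510 nm, taken 1 hr after adding 30 uM dye, quantifies aggregates formed when 20 uM heparin acts on human tau K18 P301L for 6 hr at 37 C.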
Sfp inh – inhibitors of Bacillus subtilis Sfp phosphopantetheinyl transferase; Potency, µM, without a hit: largest response in the series, negative = inhibition, hits mostly inhibitors; 310,000 tested, 3.5% active; Biochemical Sfp PPTase activity, qHTS; AID 1490; Q9F4F7;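 further: the enzyme is Sfp with the accession as filed and its product quenches rhodamine fluorescence; potency means the concentration at half of the fitted maximal effect; 0% = enzyme reaction without inhibitor and -100% = no enzyme wells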
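Reaction rates are the 30-min fluorescence difference (ex 525, em 598 nm) in wells containing 15 nM Sfp, 5 uM rhodamine-CoA and 12.5 uM BHQ-2-YbbR at pH 7.6 with 10 mM MgCl2.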
FBPA coupling cs – coupling enzyme interference in Giardia aldolase counter-screen. 290,000 tested, 0.67% active. activity change, negative = inhibition, % at 58.2 µM, hits read low. coupling enzyme system counterscreen, AmpLite Red fluorescence; in the data active means activity change below about -30%
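Coupling enzymes only (glyceraldehyde-3-phosphate) + compound, at 57.5 uM final, 10 min RT; add substrate/coupling/AmpLite Red mix, 20 min RT; fluorescence ex 525/em 598 nm. Actives flag coupling-system interference.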
G9a block – blocks human histone lysine methyltransferase G9a; Q96KQ7; G9a H3K9 monomethylation, AlphaScreen, 2 h; Potency, µM (titrated, usually from 102 µM), inactives show at the highest dose activity, negative = inhibition, actives largely listed as inhibitors; 350,000 tested, 8.8% active; further: potency means the concentration at half of the fitted maximal effect; nearly all actives have a fitted effect of over 75% in size
Target sequence (Q96KQ7 913-1193 limits assumed): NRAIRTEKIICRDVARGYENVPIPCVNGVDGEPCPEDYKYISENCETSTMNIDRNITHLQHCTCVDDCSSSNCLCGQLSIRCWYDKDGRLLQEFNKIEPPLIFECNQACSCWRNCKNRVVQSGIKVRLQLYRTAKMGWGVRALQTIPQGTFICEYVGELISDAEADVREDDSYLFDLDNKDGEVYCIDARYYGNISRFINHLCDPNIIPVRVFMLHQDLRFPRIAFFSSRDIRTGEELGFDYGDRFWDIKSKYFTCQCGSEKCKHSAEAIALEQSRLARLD
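Enzyme 20 nM + cpd, 15 min RT; add b-H3K9 pep 500 nM / SAM 20 uM; 2 h RT; anti-H3K9me1 Ab 0.5 ug/mL + SA donor / anti-rabbit acceptor beads 20 ug/mL each, 10 min; AlphaScreen read.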
Tau FP inhib – inhibitors of human tau fibril formation | AID 1468 | Potency, µM (series often up to 57.7 µM), inactives show at the highest dose activity, negative = inhibition, hits mostly inhibitors | 280,000 tested, 0.39% active | P10636 | K18 P301L tau heparin fibrillization, Alexa594 FP, 6 h; further: potency means the concentration at half of the fitted maximal effect; nearly all actives have a fitted effect of over 55% in size
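Read-out: fluorescence polarization of Alexa 594-labeled tau (0.24 uM), 555 nm excitation, 632 nm emission. Mixtures held 15 uM unlabeled K18 P301L, compound and 20 uM heparin, pH 7 acetate buffer, incubated 6 hr at 37 C.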
Numbers without * were called inactive; u = inconclusive; x = no result shown; [ ] = another dose, or the depositor's remark. Most compounds without a hit are left out; they make up all but 11% or so of the library. Unless noted, the call rests on the fitted dose curve; in most records, active means well fitted curve in the direction sought with a large enough effect; inconclusive means small, poorly fitted or top-dose-only effect, or another doubt; inactive means no such curve, though single readings can be large; an effect the other way counts as inactive or inconclusive. Unless noted, on the % scale 0 is the no-effect control and ±100 the full control effect.

SMILES	Tau fluor cs	Tau fibril ThT	Sfp inh	FBPA coupling cs	G9a block	Tau FP inhib
O=C(O)c1cnc2[nH]c3ccccc3n2c1=O	-15%	-9%	13%	4	50µM*	2%
Cc1cccc(NC(=S)NNC(=O)c2cc3c(s2)CCC(C)C3)c1C (centres undefined)	u	u	5%	0	u	8%
O=C(O)CCNc1cc2ccccc2cc1C(=O)O	-25%	16µM*	u	-30*	u	u
OC(COc1cccc2ccccc12)CN1CCN(c2ccc(Cl)cc2)CC1 (centres undefined)	-5%	x	9%	1	45µM*	-14%
C/C(=N\N=C(/N)SC1CC(=O)N(c2ccc(Cl)cc2)C1=O)c1cccs1 (centres undefined)	u	-3%	13%	2	40µM*	u
CC1CCc2c(sc(NC(=O)CCCOc3ccc(C(C)(C)C)cc3)c2C(N)=O)C1 (centres undefined)	-11%	-8%	x	x	u	-3%
NC(=O)C1CCN(C(=O)CN(C2CCCCC2)S(=O)(=O)c2ccc(F)cc2)CC1	x	x	14%	-1	12%	x
Cc1cc2cc(CNC(=S)Nc3ccc(OC(F)(F)F)cc3)ccc2n1C	-27%	-4%	27%	1	8%	-1%
O=C(CN1CCCCCC1)Nc1cccc(Br)c1	-6%	0%	6%	0	-32%	-6%
CN1CCN(c2ncc3nc(-c4cccs4)c(=O)n(CCc4ccccc4)c3n2)CC1	x	x	-26%	3	4%[0.501 µM]	x
CCc1nn(CC(=O)NCCCN2CCN(C)CC2)c(=O)c2cc3sc(C)cc3n12	x	x	1%	x	x	x
CCCC[n+]1ccn(-c2nc3ccccc3nc2[N-]S(=O)(=O)c2ccc(Cl)cc2)c1	-20%	x	-8%	0	x	-3%
S=C(NCCCc1ccccc1)Nc1ccccc1	x	x	10%	x	39%	x
COC(=O)c1ccc(C2/C(=C(/O)c3ccc4c(c3)CC(C)O4)C(=O)C(=O)N2Cc2ccncc2)cc1 (centres undefined)	x	x	15%	x	45µM*	x
COc1ccccc1C(=O)NCCC(=O)OCC(=O)Nc1ccc(S(N)(=O)=O)cc1	x	x	x	x	-9%[12.7 µM]	x
O=C(CCCN1C(=O)C(c2ccccc2)Oc2cccnc21)NCCc1ccc(Cl)cc1 (centres undefined)	x	x	-2%	x	2%[0.0925 µM]	x
O=C(c1ccc(-c2ccccc2)cc1)c1ccc([N+](=O)[O-])cc1	-13%	1%	13%	3	56µM*	7%
C=CCOC(=O)/C(=C\c1ccccc1)NC(=O)c1ccc(C)cc1	-6%	-2%	10%	4	31%	2%
N/C(CS(=O)(=O)c1ccccn1)=N\OC(=O)c1ccccc1Cl	-13%	-7%	-7%	0	u	-4%
CCC(C)[C@@H](NC(=O)OC(C)(C)C)c1nnc(S(=O)(=O)Cc2cccc(C)c2)o1 (some centres undefined)	-2%	7%	25µM*	-3	u	-9%
Cc1[nH]cnc1CSCc1ccc(Cl)cc1	4%	7%	0%	-1	25µM*	-11%
COc1ccc(/C=C2\N=C(C)OC2=O)cc1OC	x	x	-2%	2	35µM*	x
Nc1nc(N2CCN(C(=O)c3ccco3)CC2)nc2ccc(Br)cc12	-21%	u	u	3	50µM*	11%
COc1ccc(C)cc1NC(=O)CNc1ccc(C(C)=O)cc1	-15%	-14%	-1%	3	18%[59 µM]	1%
COc1ccc(CNCC(=O)Nc2cc(OC)cc(OC)c2)cc1	x	x	-25%	4	2.5µM*	x
SMILES	Tau fluor cs	Tau fibril ThT	Sfp inh	FBPA coupling cs	G9a block	Tau FP inhib
COCCNc1nc(=S)[nH]c2cc(OC)c(OC)cc12	-4%	-11%	-11%	-2	35µM*	7%
COc1ccccc1CCNC(=O)Nc1cccc([N+](=O)[O-])c1	u	-15%	6%	-1	u	-2%
CN(C)/C=C/C(=O)c1ccc(-c2ccc(Cl)cc2Cl)o1	3%	u	-22%	2	45µM*	8%
CCc1ccc(S(=O)(=O)c2cn(C)c3cc(N4CCN(CC)CC4)c(F)cc3c2=O)cc1	1%	1%	x	x	-11%[59 µM]	1%
CCNc1nc(NCC)n2c(SCc3ccc(F)cc3)nnc2n1	7%	0%	2%	2	10µM*	6%
CCOC(=S)SCc1cn2ccc(C)cc2n1	-11%	u	-14%	0	-44%[59 µM]	u
CCc1nn(CC(=O)NCCCN2CCOCC2)c(=O)c2cc3cc(F)ccc3n12	x	x	4%	-1	50µM*	x
CC1=NN(c2ccc([N+](=O)[O-])cc2)C(=O)/C1=C\N(C)C	-24%	13µM*	7%	0	10µM*	1%
COC(=O)/C(Cc1cc(Br)c(OC)c(Br)c1O)=N/O	-6%	-3%	7%	-1	x	-2%
CC(=O)NC1(C(F)(F)F)NC(=O)N(c2ccc(F)cc2)C1=O (centres undefined)	9%	3%	10%	-1	2%	2%
COc1ccc(N2CCN(c3nc4ccc(C)cn4c(=O)c3C=O)CC2)cc1	-9%	-5%	10%	-8	45µM*	-1%
CC[n+]1ccc(/C=C2\Sc3ccccc3N2CCCS(=O)(=O)[O-])c2ccccc21	-7%	u	-11%	1	x	0%
COc1ccc(CNC(=O)c2cc(-c3ccc(OC)c(OC)c3)nc3n[nH]c(-c4ccc(C)cc4)c23)cc1	-24%	-17%	x	x	-4%[59 µM]	-12%
CC1CN(c2nc3ccccc3nc2SCC(=O)Nc2ccc(F)cc2)CC(C)O1 (centres undefined)	x	x	-9%	1	x	x
COc1ccc(S(=O)(=O)Nc2cccc(-c3ccc(N4CCCC4)nn3)c2)c(OC)c1	-2%	-2%	x	x	7.9µM*	-11%
O=C(COc1coc(CN2CCc3ccccc3C2)cc1=O)N1CCOCC1	x	x	x	x	45µM*	x
COc1ccc(C)cc1-n1[nH]nnc1=S	5%	-2%	-82%	1	6.3µM*	-8%
O=C1NN(c2ccccc2)C(=O)/C1=C/c1ccc(-c2ccc(Cl)c(C(=O)O)c2)o1	u	7.1µM*	-4%	2	18µM*	-9%
O=C(O)CSc1ccc2nnc(-c3cccnc3)n2n1	4%	2%	5%	2	u	0%
Cc1cccc(NC(=S)NCCSc2ccc(Cl)cc2)c1	10µM*[quencher]	-18%	24%	-1	52%[59 µM]	u
